Shiga toxin inh: A qHTS for Small Molecule Inhibitors of Shiga Toxin; Vero cells, Shiga toxin protein synthesis inhibition reporter; actives 9.2% (n = 290,000); AID 2315, 2010; inhibition, % at 38.7 µM; in the data active = inhibition mostly above about 28%, no sharp cut-off; inactive = mostly below about 43%
Sm TGR inh: qHTS Assay for the Inhibitors of Schistosoma Mansoni Peroxiredoxins | Schistosoma mansoni thioredoxin glutathione reductase (TGR), Q962Y6 | purified TGR, DTNB reduction, TNB absorbance 405 nm | Potency, µM (series often up to 114 µM), most hits filed as inhibitors | actives 3% (n = 360,000); also: nearly all actives have a fitted effect of over 60% in size
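Kinetic colorimetric format: TGR-catalysed, NADPH-driven DTNB reduction monitored via TNB absorbance. Enzyme dispensed at 20 nM; compound exposure 15 min at room temperature before reaction start.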
FBPA Giardia inh: qHTS Assay for Inhibitors of Fructose-1,6-bisphosphate Aldolase from Giardia Lamblia; A8B2U2; purified Giardia FBPA; Potency, µM (top dose mostly 59.6 µM), most hits filed as inhibitors; actives 0.71% (n = 290,000); AID 2451, 2010; also: nearly all actives have a fitted effect of over 55% in size
Target sequence (A8B2U2 whole entry, looked up): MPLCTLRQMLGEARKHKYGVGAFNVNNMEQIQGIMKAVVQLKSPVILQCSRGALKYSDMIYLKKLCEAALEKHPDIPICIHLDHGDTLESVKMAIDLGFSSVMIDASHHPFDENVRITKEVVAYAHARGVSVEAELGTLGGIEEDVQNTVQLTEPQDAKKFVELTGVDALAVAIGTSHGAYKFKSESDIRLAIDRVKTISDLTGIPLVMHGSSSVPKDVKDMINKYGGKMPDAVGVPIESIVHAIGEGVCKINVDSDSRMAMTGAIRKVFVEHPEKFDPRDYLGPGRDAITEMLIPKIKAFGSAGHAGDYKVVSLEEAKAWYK
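40 nM FBPA preincubated 10 min at RT with compound (up to 57.5 uM final), then substrate plus GAPDH/TPI/NAD/arsenate coupling and diaphorase/resazurin added. Fluorescence read after 20 min at RT, 525/598 nm.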
LmPK inh: qHTS Assay for Inhibitors of Leishmania Mexicana Pyruvate Kinase (LmPK) | Q27686 | purified LmPK, Kinase-Glo ATP luminescence, 1 h | Potency, µM (top dose mostly 57.5 µM), most hits filed as inhibitors | actives 0.37% (n = 290,000)
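qHTS format; LmPK 0.1 nM; substrates PEP 0.5 mM and ADP 0.1 mM. One-hour room-temperature incubation, then coupled luciferase luminescence; 0.5 nM enzyme wells mark activation.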
CHX counter: Cycloheximide Counterscreen for Small Molecule Inhibitors of Shiga Toxin. cell reporter, cycloheximide protein synthesis inhibition counterscreen. max response, %. actives 12% (n = 300,000). AID 2314, 2010; in the data active = max response mostly above about 13%, no sharp cut-off; inactive = mostly below about 14%; also: read at 38.3 µM for the half of the compounds with a filed dose
TbPYK inhibitor: qHTS of Trypanosoma Brucei Inhibitors. actives 0.12% (n = 410,000). TbPYK enzyme, Kinase-Glo Plus ATP luminescence, 45 min. Potency, µM (doses to about 76.8 µM), hits mostly inhibitors; also: nearly all actives have a fitted effect of over 50% in size
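Enzyme and substrate buffer are dispensed first and compound is pin-transferred. ADP at 130 uM final then starts the reaction, which runs 45 min at room temperature. Detection reagent is added for 10 min before luminescence is imaged.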
A number is an active result; – = inactive; ? = inconclusive; · = no result given; + = active, no number; [ ] = another dose, or the depositor's remark. Many of the other results were omitted from the sample, so hits are more common in it than they were. Unless noted, calls follow the shape of the dose curve; as a rule, active = well fitted curve in the direction sought with a large enough effect; inconclusive = small, poorly fitted or top-dose-only effect, or another doubt; inactive = no such curve, though single readings can be large; an effect the other way counts as inactive or inconclusive.

SMILES	Shiga toxin inh	Sm TGR inh	FBPA Giardia inh	LmPK inh	CHX counter	TbPYK inhibitor
CCOC(=O)c1oc2nc3c(cc2c1N)CCCC3	77.0	–	–	–	50.3	–
CC(=O)Nc1ccc(-n2c(C)ccc2-c2ccccc2)cc1	–	?	–	–	–	–
COc1ccc(C(=O)Oc2ccc(C(c3c(C)[nH][nH]c3=O)c3c(C)[nH][nH]c3=O)cc2)cc1	·	–	·	·	·	–
COc1ccc(Nc2nc3ccc(OC)cc3s2)cc1	82.1	–	–	–	43.7	–
Cc1cc(CN2CCCCC2C(=O)Nc2ccc(Oc3cccnc3)cc2)oc1C (stereo not drawn)	42.5	–	·	–	21.5	–
Cc1ccc(-n2nnc(-c3ccnc4ccccc34)n2)cc1	59	–	–	–	29	–
Cc1ccc(NC(=O)C2CCCN(c3cnccn3)C2)cc1Cl (stereo not drawn)	·	–	·	·	·	–
C[C@@H](C(=O)NCc1ccccc1)[C@@H]1C[C@@]1(C)[C@@H](NC(=O)OCc1ccccc1)c1ccccc1	–	–	–	–	–	–
CC(=O)Nc1ccc(S(=O)(=O)NCC(=O)N2CCN(S(=O)(=O)c3cccs3)CC2)cc1	·	–	·	·	·	–
O=S(=O)(/N=C(\Sc1ccccc1)c1ccccc1)c1ccc(Cl)cc1	–	–	–	–	–	–
COCCNC(=O)CSc1nnc(-c2ccc(OC)c(OC)c2)c(-c2ccc(OC)c(OC)c2)n1	·	–	·	·	·	–
CCCc1ccc(C(=O)NNc2ccccc2F)cc1	77	–	–	–	20	–
Nn1c(-c2ccccc2Cl)nnc1-c1ccccc1Cl	+	–	–	–	32	–
CCc1c(C(=O)N/N=C/c2cn[nH]c2-c2ccc(F)cc2)csc1C	–	–	–	–	–	–
Cc1ccnc(NC(=O)CC(NC(=O)c2ccccc2Cl)c2ccccc2)c1 (stereo not drawn)	·	–	·	·	·	–
CCOC(=O)c1c(C)c(C(=O)NCCOC)c(C)n1CC	–	–	–	–	–	–
Cc1ccc(-c2nn(-c3ccccc3)cc2/C=N/NC(=O)c2ccc(Br)o2)cc1	35.9	–	–	–	24.1	–
CCC1=C2CC[C@H]3C(=O)N(CC(=O)OC)C(=O)[C@H]3[C@H]2[C@@]2(Cc3ccccc3)C(=NCCOC)OC(=O)N2C1=O	·	·	–	·	·	·
Cc1nnc(N/N=C/c2cc([N+](=O)[O-])c(N3CCC(C)CC3)cc2N2CCC(C)CC2)n1N	–	?	9.98µM	–	–	–
NC(=O)c1ccc(/C(N)=N/S(=O)(=O)c2cc(C(F)(F)F)cc(C(F)(F)F)c2)cc1	–	–	–	–	–	–
CCOC(=O)Cc1csc(SCC(=O)NC2CCCC2)n1	·	–	·	·	·	–
CCc1ccc(NC(=O)C2(C)Cc3ccccc3C(=O)O2)cc1 (stereo not drawn)	41	–	–	–	26	–
O=C(N/N=C/c1cn(-c2cccs2)nc1-c1ccccc1)c1ccccc1Cl	102	–	–	–	21	–
O=C(NCc1cccs1)c1cc2c(s1)-c1ccccc1OC2	–	–	–	–	20.0	–
O=C(Cn1c(=O)n(-c2ccc(Cl)cc2)c(=O)c2c3c(sc21)CCCCC3)Nc1cccc(Cl)c1	·	–	·	·	·	–
SMILES	Shiga toxin inh	Sm TGR inh	FBPA Giardia inh	LmPK inh	CHX counter	TbPYK inhibitor
O=c1[nH]c(-c2ccccc2O)nc2ccccc12	·	·	–	·	·	·
Cc1cccc(NC(=O)c2ccc(-c3nc(CSc4ccccc4)c(C)o3)cc2)c1C	·	?	·	·	·	–
Cc1ccnc(NC(=O)c2cccc(NC(=O)c3ccccc3C)c2)c1	–	–	–	–	–	–
COc1ccc2c(c1)OC(=O)CC2c1ccccc1C (stereo not drawn)	–	·	–	·	–	·
CCCCC[C@H](O)/C=C/C=C/C=C/[C@H](O)C/C=C\CCCC(=O)O	·	·	–	·	·	·
O=C(/C=C\Nc1ccc(S(=O)(=O)Nc2ncccn2)cc1)c1cccc2ccccc12	–	–	–	–	–	–
Cc1nccc(-c2sc(-c3cccs3)nc2C)n1	58	–	–	–	36	–
CC(C)C(=O)Nc1nc(-c2ccccc2)ns1	96	–	–	–	48	–
O=C(CSc1n[nH]c(-c2ccco2)n1)Nc1ccccc1Cl	–	–	–	–	–	–
COCCNc1ncnc2c1cnn2-c1ccc(Cl)cc1	73.5	–	–	–	43.2	–
Cc1ccc(N(C(=O)CNC(=O)c2ccco2)C(C(=O)NC2CCCCC2)c2ccncc2)cc1F (stereo not drawn)	–	–	–	–	–	–
CCOC(=O)c1c(Nc2ccc(O)cc2)nnc(-c2ccccc2)c1-c1ccccc1	·	45µM	·	·	·	–
O=C(Nc1ccccc1C(=O)NCCCN1CCOCC1)c1ccc(F)cc1F	–	–	·	–	–	–
COc1ccc(/C(O)=C2/C(=O)C(=O)N(CCCN3CCOCC3)C2c2ccc(C)cc2)cc1 (stereo not drawn)	–	–	–	–	–	–
CCOC(=O)C(CC(=O)c1ccccc1)CC(=O)c1ccccc1	113	–	–	–	39	–
COc1ccc(NC(=O)c2cc(-c3cccs3)on2)c(OC)c1	–	–	–	–	–	–
COc1ccccc1C(=O)COC(=O)c1ccccc1O	95	–	–	–	31	–
N#Cc1nc(NCCO)nc(Nc2ccccc2)n1	·	·	–	·	·	·
COc1ccc(NC(=O)N2CCC(c3nc(-c4cccs4)no3)CC2)cc1	–	–	–	–	19	–
Cc1ccc(C(=O)Nc2cccc(C(=O)NCc3ccccc3)c2)cc1	–	–	–	–	15	–
O=C(CSc1nnc(-c2ccncc2)o1)N1CCCC1	–	–	–	–	–	–
CC(=O)Nc1cccc(Oc2ccc3c(c2)C(=O)NC3=O)c1	·	–	–	–	22.0	–
Cc1ccc(CCC(=O)Nc2ccccc2F)s1	93	·	–	?	32	–
Cc1nn(-c2ccccc2)c(N2CCCC2)c1/C=N/NC(=O)c1cc2ccccc2cc1O	–	–	–	–	–	–
Cc1ccc(S(=O)(=O)NCl)cc1	·	·	·	·	·	–
SMILES	Shiga toxin inh	Sm TGR inh	FBPA Giardia inh	LmPK inh	CHX counter	TbPYK inhibitor
O=C(Nc1ccc2nc3n(c(=O)c2c1)CCCCC3)c1cc([N+](=O)[O-])ccc1F	32	–	·	–	37	–
CCOc1ccc(S(=O)(=O)NCC(c2ccco2)S(=O)(=O)c2ccc(C)cc2)cc1 (stereo not drawn)	·	0.32µM	·	·	·	–
COc1ccccc1/C=C/C=N/NC(=O)c1cnccn1	64	–	–	–	35	–
O=C(Nc1ccc2oc(-c3cccc(F)c3)nc2c1)c1ccc2ccccc2c1	·	–	·	·	·	–
Cc1csc(=O)n1CC(=O)OCc1nnc(-c2ccc([N+](=O)[O-])cc2)o1	·	–	·	·	·	–
Cc1ccc(/C=N/NC(=O)c2c[nH]c3ccccc23)s1	77	–	·	–	30	–
